Laboratory results published in the supplement of paper PMC8728848.
The sample as a whole holds a higher share of the strongest signals than the screen did.

Experiments:
Assay in all cases: glycan array binding signal (z-score within array); higher = stronger binding
Conditions in all cases: glycan notation: IUPAC condensed, linker removed
[1] = target: Fuc(a1-2)Gal
In short: (§1)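 Glycan array data were curated from 3228 arrays in the Consortium for Functional Glycomics database and kept only where the protein sequence was available. Glycan names were converted to IUPAC-condensed notation, and columns mapping to the same glycan were averaged. The binding signal is a within-array Z-score, averaged across arrays of the same protein sequence at different concentrations or buffers and across linkers. Negative Z-scores can be read as non-binding.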

[2] = target: Fuc(a1-2)Gal(b1-3)GalNAc(a1-3)[Fuc(a1-2)]Gal(b1-4)GlcNAc
In short: as §1

[3] = target: Fuc(a1-2)Gal(b1-4)GlcNAc6S
In short: as §1

[4] = target: Fuc(a1-2)Gal3S(b1-4)GlcNAc
In short: as §1

[5] = target: Fuc(a1-2)Gal6S(b1-4)Glc
In short: as §1

[6] = target: Fuc(a1-2)[Gal(a1-3)]Gal(b1-3)GlcNAc(b1-2)Man(a1-3)[Fuc(a1-2)[Gal(a1-3)]Gal(b1-3)GlcNAc(b1-2)Man(a1-6)]Man(b1-4)GlcNAc(b1-4)[Fuc(a1-6)]GlcNAc
In short: as §1

[7] = target: Fuc(a1-2)[GalNAc(a1-3)]Gal
In short: as §1

[8] = target: Fuc(a1-2)[GalNAc(a1-3)]Gal(b1-3)GlcNAc
In short: as §1

[9] = target: Fuc(a1-2)[GalNAc(b1-3)]Gal
In short: as §1

[10] = target: Gal(a1-3)Gal(b1-3)GlcNAc
In short: as §1

[11] = target: Gal(a1-3)Gal(b1-3)GlcNAc(b1-3)GalNAc
In short: as §1

[12] = target: Gal(a1-3)Gal(b1-4)GlcNAc(b1-3)GalNAc
In short: as §1

[13] = target: Gal(a1-4)Gal(b1-4)GlcNAc(b1-3)Gal(b1-4)Glc
In short: as §1

[14] = target: Gal(b1-3)GlcNAc(a1-3)Gal(b1-4)GlcNAc
In short: as §1

[15] = target: Gal(b1-3)GlcNAc(b1-2)Man(a1-3)[Gal(b1-3)GlcNAc(b1-2)Man(a1-6)]Man(b1-4)GlcNAc(b1-4)GlcNAc
In short: as §1

[16] = target: Gal(b1-3)GlcNAc(b1-2)Man(a1-3)[Gal(b1-3)GlcNAc(b1-2)Man(a1-6)]Man(b1-4)GlcNAc(b1-4)[Fuc(a1-6)]GlcNAc
In short: as §1

[17] = target: Gal(b1-3)GlcNAc(b1-2)Man(a1-3)[GlcNAc(b1-4)][Gal(b1-3)GlcNAc(b1-2)Man(a1-6)]Man(b1-4)GlcNAc(b1-4)GlcNAc
In short: as §1

[18] = target: Gal(b1-3)GlcNAc(b1-2)[Gal(b1-3)GlcNAc(b1-6)]Man(a1-6)[Gal(b1-3)GlcNAc(b1-2)Man(a1-3)]Man(b1-4)GlcNAc(b1-4)GlcNAc
In short: as §1

[19] = target: Gal(b1-3)GlcNAc(b1-6)[Gal(b1-3)]GalNAc
In short: as §1

[20] = target: Gal(b1-4)GlcNAc(b1-2)[Gal(b1-4)GlcNAc(b1-4)]Man(a1-3)[Gal(b1-4)GlcNAc(b1-2)Man(a1-6)]Man(b1-4)GlcNAc(b1-4)GlcNAc
In short: as §1

[21] = target: Gal(b1-4)GlcNAc(b1-2)[Gal(b1-4)GlcNAc(b1-6)]Man(a1-6)[GlcNAc(b1-4)][Gal(b1-4)GlcNAc(b1-2)Man(a1-3)]Man(b1-4)GlcNAc(b1-4)GlcNAc
In short: as §1

[22] = target: Gal(b1-4)GlcNAc(b1-3)Gal(b1-4)GlcNAc
In short: as §1

[23] = target: Gal(b1-4)GlcNAc(b1-3)Gal(b1-4)GlcNAc(b1-2)Man(a1-3)[Gal(b1-4)GlcNAc(b1-3)Gal(b1-4)GlcNAc(b1-2)Man(a1-6)]Man(b1-4)GlcNAc(b1-4)GlcNAc
In short: as §1

[24] = target: Gal(b1-4)GlcNAc(b1-3)Gal(b1-4)GlcNAc(b1-2)[Gal(b1-4)GlcNAc(b1-3)Gal(b1-4)GlcNAc(b1-6)]Man(a1-6)[Gal(b1-4)GlcNAc(b1-3)Gal(b1-4)GlcNAc(b1-2)Man(a1-3)]Man(b1-4)GlcNAc(b1-4)GlcNAc
In short: as §1

[25] = target: Gal(b1-4)GlcNAc(b1-3)Gal(b1-4)GlcNAc(b1-3)Gal(b1-4)GlcNAc(b1-2)Man(a1-3)[Gal(b1-4)GlcNAc(b1-3)Gal(b1-4)GlcNAc(b1-3)Gal(b1-4)GlcNAc(b1-2)Man(a1-6)]Man(b1-4)GlcNAc(b1-4)[Fuc(a1-6)]GlcNAc
In short: as §1

[26] = target: Gal3S(b1-3)[Fuc(a1-4)]GlcNAc
In short: as §1

[27] = target: Gal3S(b1-4)Glc
In short: as §1

[28] = target: GalNAc(b1-4)GlcNAc6S
In short: as §1

[29] = target: GlcA3S(b1-3)Gal(b1-4)GlcNAc(b1-3)Gal(b1-4)Glc
In short: as §1

[30] = target: GlcNAc(a1-4)Gal(b1-4)GlcNAc(b1-3)Gal(b1-4)GlcNAc(b1-3)Gal(b1-4)GlcNAc
In short: as §1

[31] = target: GlcNAc(b1-3)Gal(b1-3)GalNAc
In short: as §1

[32] = target: GlcNAc(b1-3)Gal(b1-4)GlcNAc(b1-3)Gal(b1-4)GlcNAc(b1-2)Man(a1-3)[GlcNAc(b1-3)Gal(b1-4)GlcNAc(b1-3)Gal(b1-4)GlcNAc(b1-2)Man(a1-6)]Man(b1-4)GlcNAc(b1-4)GlcNAc
In short: as §1

[33] = target: GlcNAc(b1-3)Gal(b1-4)GlcNAc(b1-3)Gal(b1-4)GlcNAc(b1-3)Gal(b1-4)GlcNAc(b1-2)Man(a1-3)[GlcNAc(b1-3)Gal(b1-4)GlcNAc(b1-3)Gal(b1-4)GlcNAc(b1-3)Gal(b1-4)GlcNAc(b1-2)Man(a1-6)]Man(b1-4)GlcNAc(b1-4)[Fuc(a1-6)]GlcNAc
In short: as §1

[34] = target: GlcNAc(b1-6)Gal(b1-4)GlcNAc
In short: as §1

[35] = target: Kdn(a2-3)Gal(b1-4)Glc
In short: as §1

[36] = target: Man(a1-2)Man(a1-3)[Man(a1-2)Man(a1-6)]Man
In short: as §1

[37] = target: Man(a1-2)Man(a1-3)[Man(a1-2)Man(a1-6)]Man(a1-6)[Man(a1-2)Man(a1-2)Man(a1-3)]Man
In short: as §1

[38] = target: Man(a1-2)Man(a1-6)[Man(a1-3)]Man(a1-6)[Man(a1-2)Man(a1-2)Man(a1-3)]Man(b1-4)GlcNAc(b1-4)GlcNAc
In short: as §1

[39] = target: Man(a1-6)Man
In short: as §1

[40] = target: Neu5Ac(a2-3)Gal(b1-4)Glc
In short: as §1

[41] = target: Neu5Ac(a2-3)Gal(b1-4)[Fuc(a1-3)]GlcNAc6S
In short: as §1

[42] = target: Neu5Ac(a2-6)Gal(b1-3)GlcNAc(b1-3)[Gal(b1-4)GlcNAc(b1-6)]Gal(b1-4)Glc
In short: as §1

[43] = target: Neu5Ac(a2-6)Gal(b1-4)GlcNAc(b1-3)Gal(b1-4)GlcNAc(b1-3)Gal(b1-4)GlcNAc(b1-2)Man(a1-3)[Neu5Ac(a2-6)Gal(b1-4)GlcNAc(b1-3)Gal(b1-4)GlcNAc(b1-3)Gal(b1-4)GlcNAc(b1-2)Man(a1-6)]GalNAc
In short: as §1

[44] = target: Neu5Ac(a2-8)Neu5Ac(a2-3)Gal(b1-4)Glc
In short: as §1

[45] = target: Neu5Ac(a2-8)Neu5Gc(a2-3)Gal(b1-4)GlcNAc
In short: as §1

[46] = target: Neu5Ac9Ac(a2-3)Gal(b1-4)GlcNAc
In short: as §1

[47] = target: Neu5Gc(a2-3)Gal(b1-4)GlcNAc
In short: as §1

B1: Si Bti9 1b-HA (Solanum lycopersicum) (protein)
chain: MFESRPRSVLSLGVFVILVYLSSVPLPVNSQCNRGCDLALASFYVWRGSNLTLISEMFSTSIADIVSYNNRDNIPNQDSVIAGTRINIPFRCDCLNDGEVLGHAFPYRVKSGDTYDLVARNYSDLTTAQWMMKFNSYPENNIPNTVNLSVVVNCSCGNSDVSKDFGLFVTYPVRAEDNLTSVASAANVSEDIIRRYNPAAVSILDIGQGIIYIPGRDRNGNFPPLPTSTDGLSGGAKAPLFFNPAFLYKVVELKLAGRSRTSGYPYDVPDYAGYPYDVPDYALEVLFQ
[1]
  glycan array binding signal (z-score): -0.051
[2]
  glycan array binding signal (z-score): 0.182
[3]
  glycan array binding signal (z-score): -0.271
[4]
  glycan array binding signal (z-score): -0.035
[5]
  glycan array binding signal (z-score): -0.028
[6]
  glycan array binding signal (z-score): 2.04
[7]
  glycan array binding signal (z-score): -0.349
[8]
  glycan array binding signal (z-score): -0.146
[9]
  glycan array binding signal (z-score): -0.405
[10]
  glycan array binding signal (z-score): 9.57
[11]
  glycan array binding signal (z-score): 0.207
[12]
  glycan array binding signal (z-score): -0.182
[13]
  glycan array binding signal (z-score): -0.274
[14]
  glycan array binding signal (z-score): -0.16
[15]
  glycan array binding signal (z-score): 3.24
[16]
  glycan array binding signal (z-score): 1.03
[17]
  glycan array binding signal (z-score): 3.72
[18]
  glycan array binding signal (z-score): 2.51
[19]
  glycan array binding signal (z-score): -0.205
[20]
  glycan array binding signal (z-score): -0.324
[21]
  glycan array binding signal (z-score): -0.363
[22]
  glycan array binding signal (z-score): -0.346
[23]
  glycan array binding signal (z-score): 3.44
[24]
  glycan array binding signal (z-score): 2.69
[25]
  glycan array binding signal (z-score): 0.042
[26]
  glycan array binding signal (z-score): -0.237
[27]
  glycan array binding signal (z-score): 2.57
[28]
  glycan array binding signal (z-score): -0.204
[29]
  glycan array binding signal (z-score): -0.157
[30]
  glycan array binding signal (z-score): -0.231
[31]
  glycan array binding signal (z-score): -0.271
[32]
  glycan array binding signal (z-score): 2.7
[33]
  glycan array binding signal (z-score): 0.086
[34]
  glycan array binding signal (z-score): -0.32
[35]
  glycan array binding signal (z-score): -0.287
[36]
  glycan array binding signal (z-score): -0.589
[37]
  glycan array binding signal (z-score): -0.638
[38]
  glycan array binding signal (z-score): -0.201
[39]
  glycan array binding signal (z-score): 7.42
[40]
  glycan array binding signal (z-score): 0.009
[41]
  glycan array binding signal (z-score): -0.438
[42]
  glycan array binding signal (z-score): -0.236
[43]
  glycan array binding signal (z-score): 2.19
[44]
  glycan array binding signal (z-score): 0.02
[45]
  glycan array binding signal (z-score): -0.539
[46]
  glycan array binding signal (z-score): -0.425
[47]
  glycan array binding signal (z-score): -0.219
